PubChem BioAssay (NCI)
About 83,000 compounds went through this panel and 20% of them were active in at least one assay; those are over-represented in the sample as a whole.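 Results are percent growth after 48 hours of single-concentration exposure. 100 means growth as in untreated cells, lower positive values show inhibition; negative values down to -100 show cell death.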 A number with no mark means an inactive call. Activity calls are given as the source filed them. How the source made its calls: active means growth percent below 10; inactive means the rest.

What follows are compounds tested on SNB-75 CNS (assay: NCI-60 one-dose screen, 48 h (100 = growth as untreated, 0 = no growth, -100 = all killed)). Details: 10 µM unless noted.

Point of comparison: `Cc1c(Cl)cccc1S(=O)(=O)Nc1ccc2c(c1)C(=O)N(C1CCC(=O)NC1=O)C2=O` (stereo not given), growth 77.4%. Against it:
- CCOc1ccc(NC2=C(Cl)C(=O)c3nc(C)ccc3C2=O)cc1 — higher, 96.5%
- COc1cccc(/C=C(/C)c2ccc3cccc(OC)c3[o+]2)c1O — higher, 92.4%
- NC(N)=Nc1ccc(Oc2cccc(NC(N)=Nc3ccc(Cl)c(C(F)(F)F)c3)c2)cc1 — lower, 65%
- COc1ccc(CCOc2cc3c(cc2OC)CCN(C(=O)NCc2cocn2)C3c2ccc(C)cc2C)cc1 (stereo not given) — lower, 39.2%
- O=C1C(c2ccccc2)=C(N2CCc3ccccc32)OC1(Cl)Cl — lower, 74.3%
- O=C(NNc1nc2cc(F)ccc2n2c(CN3CCCC3)ccc12)c1cnccn1 — lower, 65%
- O=C(NNc1nc2cc(F)cc(F)c2n2cccc12)c1cnccn1 — lower, 49.2%
- O=C(O)c1ccc(-n2cc(CNc3cc(F)c(F)c(F)c3)c(-c3ccc(F)cc3)n2)cc1 — higher, 100%
- COc1ccc(NC2=C(Cl)C(=O)c3nc(C)ccc3C2=O)cc1OC — higher, 111%
- O=C(NNc1nc2cc(F)c(F)cc2n2c(CN3CC4CNCC4C3)ccc12)c1cnccn1 (stereo not given) — lower, 60%
- C[C@H](CCC(=O)NCc1ccc(C(=O)Nc2ccccc2N)cc1)[C@H]1CC[C@H]2[C@@H]3[C@@H](O)C[C@@H]4C[C@H](O)CC[C@]4(C)[C@H]3CC[C@]12C — higher, 91.5%
- CC(=O)c1cc(C(=O)c2ccc(Br)cc2)n2cc(C)cc(C)c12 — higher, 89.8%
- COc1ccc2c(c1)c(CC(=O)[Se]CC(=O)O)c(C)n2C(=O)c1ccc(Cl)cc1 — higher, 101%
- CNC(=O)c1cc(N2CCc3cc(NC(=O)Nc4ccc(Cl)c(C(F)(F)F)c4)ccc32)ccn1 — higher, 93.3%
- O=C(CSc1nc2ccccc2c(=O)n1-c1ccc(Cl)cc1)N/N=C/c1ccc(N2CCCCC2)cc1 — higher, 79.9%
- CCOc1ccc(C(=O)Nc2ncc(Cc3ccc(F)cc3)s2)cc1 — lower, 10.2%
- CC/C(=C/c1cc(OC)ccc1O)c1ccc2cc(OC)ccc2[o+]1 — lower, 48.3%
- COc1c(N2CC3CCCNC3C2)c(F)cc2c(=O)c(C(=O)N/N=C/c3ccc4c(c3)OCO4)cn(C3CC3)c12 (stereo not given) — higher, 102%
- O=C(NNc1nc2cc(F)c(F)cc2n2cccc12)c1cnccn1 — lower, 54.7%

With `NC(=O)c1cccc(-n2ccc3cc(NC(=O)Nc4ccc(N5CCOCC5)c(C(F)(F)F)c4)ccc32)n1` the growth was -24.4% (active).
In the case of `CN(C)CCNC(=O)c1ccc(-c2nc3ccc4[nH]ncc4c3c3c2COCC3)cc1`, the growth was -30.1% (active).
`COc1ccc2c(c1)c(CC(=O)[Se]CCC#N)c(C)n2C(=O)c1ccc(Cl)cc1` was tested, and the growth was -30.1% (active).
With `CN1CCN(Cc2ccc(NC(=O)c3cncc(C#Cc4cnc5ccc(OCC(C)(C)O)nn45)c3)cc2C(F)(F)F)CC1` the growth was -46.1% (active).
`CN1CCN(Cc2ccc(NC(=O)c3cncc(C#Cc4cnc5ccc(OCC6(C)COC6)nn45)c3)cc2C(F)(F)F)CC1` was tested, and the growth was -68.7% (active).
